Laboratory results published in PubChem BioAssay.
Values without a mark were called inactive. How the calls were made is not given here.

Each molecule was assayed against Pantothenate synthetase (Mycobacterium tuberculosis (strain ATCC 25618 / H37Rv)) (UniProt P9WIL5) (assay: Recombinant Mtb pantothenate synthetase (PanC) inhibitors, coupled enzyme, confirmatory (AID 375;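 further: 0% = full reaction with vehicle and 100% = no enzyme background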)). Details: coupled enzyme assay; at 10 µM, hits give high values.
Pantothenate synthetase (Mycobacterium tuberculosis (strain ATCC 25618 / H37Rv)), sequence (P9WIL5 whole entry, looked up): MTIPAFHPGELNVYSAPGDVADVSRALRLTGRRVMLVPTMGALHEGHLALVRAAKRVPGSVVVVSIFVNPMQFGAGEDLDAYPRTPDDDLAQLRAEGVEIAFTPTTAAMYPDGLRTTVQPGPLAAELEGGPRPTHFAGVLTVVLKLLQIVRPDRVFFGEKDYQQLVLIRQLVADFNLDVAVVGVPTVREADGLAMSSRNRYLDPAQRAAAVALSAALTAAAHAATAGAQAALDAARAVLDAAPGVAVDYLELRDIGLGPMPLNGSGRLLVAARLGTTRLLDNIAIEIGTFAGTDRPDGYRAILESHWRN
In the case of `CCc1nc(N)nc(N)c1-c1ccc(Cl)cc1`, the inhibition is reported as 0%. `CC(=O)Oc1cccc2c1C(=O)c1c(OC(C)=O)cc(C(=O)O)cc1C2=O` gave an inhibition of 2%. With `CCOC(=O)c1[nH]c(C)c(C(=O)Nc2ccc(C)c(Cl)c2)c1C` the inhibition was 9%. With `OCCNc1nc2ccc(Cl)cc2[nH]1` the inhibition was 0%. With `COc1ccccc1CNC(=O)C(C)NS(=O)(=O)c1ccccc1` (stereo not given) the inhibition was 3%. `CCCCN1CN(S(=O)(=O)c2cccs2)c2nc3ccccc3nc21` showed an inhibition of 0%. `O=C(O)CCn1[nH]c(=O)ccc1=O` showed an inhibition of 0%. With `O=C(NCC1CCCO1)c1ccc(N2CCCCC2)nc1` (stereo not given) the inhibition was 0%. `CC(=O)N1CCc2cc(S(=O)(=O)NCCC(=O)NC3CCCc4ccccc43)ccc21` (stereo not given) showed an inhibition of 0%. `Cc1ccc(NC(=O)C2CCCN2S(=O)(=O)c2cccc3cccnc23)cc1F` (stereo not given) gave an inhibition of 0%. With `CC(C)(C)NCC(O)c1cc(O)cc(O)c1` (stereo not given) the inhibition was 0%. With `CCSc1nnc(NC(=O)c2cc(C)oc2C)s1` the inhibition was 11%. `Cn1c(=O)cc(OCC(=O)N2CCN(c3cccc(C(F)(F)F)c3)CC2)c2ccccc21` was tested, and the inhibition was 12%. Molecule `CCc1ccccc1N=C1SCC(=O)N1C` has an inhibition of 0%. `COc1cc(CN(C)CC(=O)c2[nH]c(C)c(C(C)=O)c2C)ccc1OC(F)F` showed an inhibition of 0%. Work on `Cn1nnnc1SCC(=O)N1CCN(c2ccccc2)CC1` yielded an inhibition of 0%. With `N#CCCN1CCN(S(=O)(=O)c2ccc(S(=O)(=O)NC3CCCC3)cc2)CC1` the inhibition was 0%. For `CN(Cc1ccccc1)C(=O)c1ccccc1NC(=O)c1ccco1`, the inhibition was 0%. With `CCC(CC)n1[nH]c(=O)c2c(C)cc(C)nc21` the inhibition was 3%. Work on `COc1ccc(OC)c(S(=O)(=O)Nc2ccccc2SC)c1` yielded an inhibition of 3%. `COc1ccccc1N1CC(O)=C(c2nc3ccccc3c(=O)[nH]2)C1=N` showed an inhibition of 13%. `CCN(CC)c1ccc2cc(NC(=O)CCC(=O)O)c(=O)oc2c1` was tested, and the inhibition was 0%. In the case of `CCCCn1cnc2c1c(=O)n(C)c(=O)n2C`, the inhibition is reported as 2%. With `CC(=O)c1ccc(OCC(O)CN2CCN(CCO)CC2)cc1` (stereo not given) the inhibition was 4%. Work on `CCc1nnc(NC(=O)c2ccc(-c3cccc(C(F)(F)F)c3)o2)s1` yielded an inhibition of 0%. `NCCN1CCN(CCN)CC1` showed an inhibition of 0%. For `CCOC(=O)N1CCN(C(=O)CSc2cc(C)nc3c(-c4ccccc4OC)c(C)nn23)CC1`, the inhibition was 0%. Molecule `COc1cccc(NC(=O)N(CCCN2CCOCC2)C(C)c2cc3cccc(OC)c3o2)c1` (stereo not given) has an inhibition of 0%. `Cc1noc(C)c1COC(=O)c1ccccc1Oc1ccccc1` gave an inhibition of 0%. `CCOC(=O)N1CCC(NC(=O)Cn2cc3c(n2)CCC(C)C3)CC1` (stereo not given) showed an inhibition of 0%. `Cc1ccc(C)c(S(=O)(=O)n2cnc3ccccc32)c1` showed an inhibition of 0%. `CC1=C(C(=O)Nc2ccccc2C)C2(CCCC2)C(C(N)=O)C(=O)N1` (stereo not given) gave an inhibition of 0%. `Cc1ccc2[nH]c(=O)c(CN(CCc3ccccc3)Cc3nnnn3CC3CCCO3)cc2c1` (stereo not given) was tested, and the inhibition was 2%. Molecule `COc1cc2c(cc1OC)C(C)N(C(=O)Cn1ncc3c1-c1ccccc1OC3)CC2` (stereo not given) has an inhibition of 0%. `COc1ccc(N2CCN(C(=O)COc3ccc4ccccc4c3)CC2)cc1` showed an inhibition of 2%. With `O=C(NCC(c1cccnc1)N1CCN(c2ccc(F)cc2)CC1)c1ccc(F)cc1` (stereo not given) the inhibition was 4%. Work on `O=C(O)CCN(CCC(=O)O)c1nnc(SCc2ccccc2)s1` yielded an inhibition of 2%. Work on `Cc1ccc(NC2=NC(c3ccccc3)n3c(nc(C)cc3=O)N2)cc1` (stereo not given) yielded an inhibition of 13%. In the case of `CC(CN1CCCCC1)OC(=O)c1ccc2c(c1)OCO2` (stereo not given), the inhibition is reported as 0%. Work on `O=C(Nc1cccc(OCC(=O)N2CCOCC2)c1)C1CCCCC1` yielded an inhibition of 0%.
